Laboratory results reported in the supplement of paper PMC9694430.

Key:
Experiment in all cases: thermal shift delta Tm vs DMSO control; higher = stronger stabilization (binding)
Details in all cases: 12.5 µM; protein concentration 2 µM
[1] = system: LOC_OS01G01410-cb001
Procedure, shortened: (§1)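 The melting temperature shift given here is a triplicate mean, measured against protein that received only DMSO. Melting temperatures came from Boltzmann fits of differential scanning fluorimetry data on E. coli-expressed, purified rice kinase domain constructs. Each 19.5 μl well contained 2 μM kinase, 100 mM potassium phosphate pH 7.5, 150 mM NaCl, 10% glycerol, 5 × SYPRO Orange and compound in DMSO. Plates were scanned from 25°C to 95°C at 0.05°C/s.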

[2] = system: LOC_OS01G02750-cb003
Procedure, shortened: as §1

[3] = system: LOC_OS01G10900-cb004
Procedure, shortened: as §1

[4] = system: LOC_OS01G13800-cb001
Procedure, shortened: as §1

[5] = system: LOC_OS01G14860-cb001
Procedure, shortened: as §1

[6] = system: LOC_OS01G21960-cb002
Procedure, shortened: as §1

[7] = system: LOC_OS01G39600-cb002
Procedure, shortened: as §1

[8] = system: LOC_OS01G48390-cb002
Procedure, shortened: as §1

[9] = system: LOC_OS01G51400-cb002
Procedure, shortened: as §1

[10] = system: T1, LOC_OS01G52050-cb004
T1 sequence (whole entry): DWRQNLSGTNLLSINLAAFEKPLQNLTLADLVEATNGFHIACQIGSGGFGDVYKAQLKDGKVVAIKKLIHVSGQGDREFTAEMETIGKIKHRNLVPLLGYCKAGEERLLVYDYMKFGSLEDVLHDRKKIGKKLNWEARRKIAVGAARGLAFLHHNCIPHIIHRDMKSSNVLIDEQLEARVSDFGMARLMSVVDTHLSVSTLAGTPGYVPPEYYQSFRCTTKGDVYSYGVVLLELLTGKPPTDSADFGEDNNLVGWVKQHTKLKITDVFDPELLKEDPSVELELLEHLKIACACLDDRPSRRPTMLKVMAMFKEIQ
Procedure, shortened: as §1

[11] = system: LOC_OS01G57100-cb003
Procedure, shortened: as §1

[12] = system: LOC_OS01G60330-cb001
Procedure, shortened: as §1

[13] = system: LOC_OS01G60700-cb002
Procedure, shortened: as §1

[14] = system: LOC_OS01G63280-cb003
Procedure, shortened: as §1

[15] = system: LOC_OS01G67340-cb003
Procedure, shortened: as §1

[16] = system: LOC_OS01G70970-cb002
Procedure, shortened: as §1

[17] = system: LOC_OS02G07810-cb001
Procedure, shortened: as §1

[18] = system: LOC_OS02G08530-cb003
Procedure, shortened: as §1

[19] = system: LOC_OS02G14120-cb001
Procedure, shortened: as §1

[20] = system: LOC_OS02G17970-cb001
Procedure, shortened: as §1

SMILES | thermal shift delta Tm [1] [°C] | thermal shift delta Tm [2] [°C] | thermal shift delta Tm [3] [°C] | thermal shift delta Tm [4] [°C] | thermal shift delta Tm [5] [°C] | thermal shift delta Tm [6] [°C] | thermal shift delta Tm [7] [°C] | thermal shift delta Tm [8] [°C] | thermal shift delta Tm [9] [°C] | thermal shift delta Tm [10] [°C] | thermal shift delta Tm [11] [°C] | thermal shift delta Tm [12] [°C] | thermal shift delta Tm [13] [°C] | thermal shift delta Tm [14] [°C] | thermal shift delta Tm [15] [°C] | thermal shift delta Tm [16] [°C] | thermal shift delta Tm [17] [°C] | thermal shift delta Tm [18] [°C] | thermal shift delta Tm [19] [°C] | thermal shift delta Tm [20] [°C]
CN1CC(O)C2=C/C(=N/NC(N)=O)C(=O)C=C21 (stereo not given) [Carbazochrome] | 0.3 | 0.81 | -0.04 | -0.31 | 0.31 | 0.23 | 0.14 | -0.01 | 0.5 | -1.17 | -0.08 | 0.07 | 0.11 | -0.22 | -0.39 | 0.31 | -0.8 | 0.45 | 0.37 | -0.48
CC(C)(C)c1nc(-c2cccc(NS(=O)(=O)c3c(F)cccc3F)c2F)c(-c2ccnc(N)n2)s1 | 1.54 | 0.76 | 0.26 | 0.08 | 8.58 | 1.84 | -9.31 | 0.37 | 0.33 | 1.56 | 2.01 | 7.29 | 1.89 | 19.8 | 1.21 | 3.43 | 1.44 | 1.92 | 3.94 | 1.55
Cc1cc(Nc2cc(N3CCN(C)CC3)nc(/C=C/c3ccccc3)n2)n[nH]1 [ENMD-2076 L-(+)-Tartaric acid] | 2.38 | 2.56 | 1.86 | -0.25 | 4.33 | 2.63 | 1.94 | 3.3 | 0.81 | 4.1 | 1.16 | 8.71 | 1.16 | 0.86 | 1.45 | 3.09 | 0.04 | 2.96 | 7.86 | 0.95
O=C1Nc2ccc(CN3C(=O)CSC3=O)cc2/C1=C/c1cc(CN2CCOCC2)c[nH]1 | 1.25 | 3.61 | 0.75 | 0.08 | 0.42 | 0.16 | 0.49 | 1.28 | 0.13 | 2.79 | 0.8 | 0.38 | 0.05 | 0.05 | 0.83 | 0.36 | -0.68 | 2.55 | 9.24 | -0.08
COc1ccc(F)c(F)c1C(=O)c1cnc(NC2CCN(S(C)(=O)=O)CC2)nc1N | 0.43 | -0.36 | 0.34 | -0.08 | 2.35 | 0.93 | 0.19 | 0.42 | -0.07 | -0.14 | 0.71 | 0.06 | 0.31 | -0.18 | 1.43 | 0.03 | 0.5 | 0.57 | -0.08 | -0.09
C=CC(=O)Nc1cccc(Oc2nc(Nc3ccc(N4CCN(C)CC4)cc3OC)ncc2Cl)c1 | 0.1 | -0.5 | 0.47 | 0.58 | 0.25 | 0.29 | 0.93 | 1.75 | 0.48 | 0.54 | -0.16 | 0.75 | 0.6 | 0.05 | -0.81 | 0.44 | 0.62 | 1.23 | 0.27 | 0.24
Cn1c2ccccc2c2c3c(c4c5ccccc5n(CCC#N)c4c21)CNC3=O | 2.6 | 2.74 | 0.09 | 1.15 | 4.78 | 2.78 | 3.54 | 1.96 | 0.8 | 3.9 | 2.09 | 2.57 | -1.36 | 1.14 | 4.81 | 3.29 | 2.07 | 5.99 | 9.45 | 3.31
CC(C)n1nc(-c2cc3cc(O)ccc3[nH]2)c2c(N)ncnc21 [Torkinib (PP242)] | 0.97 | 0.22 | 0.64 | 0.08 | 0.52 | 0.37 | -0.17 | 0.78 | 0.2 | 0.85 | 0.56 | 1.53 | 1.1 | 3.14 | 1.04 | 0.66 | 0.64 | 0.63 | 0.74 | 0.57
CCCS(=O)(=O)Nc1ccc(F)c(C(=O)c2c[nH]c3ncc(Cl)cc23)c1F | 2.48 | 2.88 | 1.45 | -0.05 | 0.85 | 0.52 | 2.73 | 3.29 | 0.32 | 1.3 | 0.54 | 2.26 | 1.16 | 5.8 | -0.05 | 2.74 | 1.49 | 0.84 | 1.51 | 0.28
O=C(Nc1ccccc1C(=O)NC1CCCCNC1=O)c1cc2ccccc2s1 (stereo not given) | -0.16 | 1.09 | 0.05 | 0.44 | 0.04 | 0.32 | -0.76 | -0.09 | 0.19 | -0.05 | 1.14 | 1.02 | 0.65 | -0.03 | 0.41 | 0.19 | 0.51 | 0.19 | 0.18 | 0.88
O=C(Nc1nccs1)C(c1cc(F)ccc1O)N1Cc2ccccc2C1=O (stereo not given) | 0.29 | 0.35 | 0.25 | -0.01 | 0.4 | 0.48 | -0.23 | -0.1 | -0.02 | -0.31 | 0.29 | 1.19 | 0.64 | -0.09 | 1.06 | 0.42 | 0.12 | 0.39 | 0.47 | 0.37
CN(C)C/C=C/C(=O)Nc1cc2c(Nc3ccc(F)c(Cl)c3)ncnc2cc1O[C@H]1CCOC1 [Afatinib (BIBW2992)] | 1.12 | -0.19 | 4 | 0.13 | 2.91 | -0.28 | 1.11 | 2.17 | 0.41 | 0.75 | 0.75 | 0.2 | 1 | -0.22 | -0.42 | 0.44 | 0.56 | 0.76 | 2.04 | -0.15
